Bioassay records as filed in PubChem.
SMN2 splice enh: SMN2 splice variant enhancement | actives 2.8% (n = 210,000) | HEK293 SMN2-luciferase splicing reporter, luminescence, 30-36 h | Potency, µM (top dose mostly 46.1 µM), without a hit: at the top dose activity change, positive = activation, usual class: activators; also: % of control where 0% means no effect; nearly all actives have a fitted effect of over 55% in size
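HEK293 cells carry an SMN2 […]–luciferase reporter in which exon 7 inclusion puts luciferase in frame. Cells were plated 10-12 h before compound addition, then incubated 30-36 h at 37C. ONE-Glo luminescence was read; sodium butyrate at 4.5 mM final served as control.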
NPC1 promoter act: activators of NPC1 promoter. Potency, µM (doses to about 9.22 µM), for inactives: top-dose activation, usual class: activators. Huh7 NPC1 promoter luciferase reporter, 24 h. actives 2.4% (n = 320,000); also: % of control where 0% means no effect; nearly all actives have a fitted effect of over 60% in size
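In 1536-well qHTS, Huh7 cells harboring an NPC1 promoter–luciferase construct received compound for 24 h; activation was quantified by luminescence following luciferase reagent addition.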
FLuc modulator: inhibits or activates purified firefly luciferase, miR-21 counter-screen; Potency, µM (doses to about 57.5 µM), inactives show top-dose activity change, negative = inhibition, actives largely listed as inhibitors; actives 6.9% (n = 360,000); P08659; purified FLuc, Km substrates, luminescence inhibition;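 also: plate controls were vehicle for no effect and reference inhibitor for full effect; nearly all actives have a fitted effect of over 55% in size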
Target sequence (P08659 whole entry, looked up): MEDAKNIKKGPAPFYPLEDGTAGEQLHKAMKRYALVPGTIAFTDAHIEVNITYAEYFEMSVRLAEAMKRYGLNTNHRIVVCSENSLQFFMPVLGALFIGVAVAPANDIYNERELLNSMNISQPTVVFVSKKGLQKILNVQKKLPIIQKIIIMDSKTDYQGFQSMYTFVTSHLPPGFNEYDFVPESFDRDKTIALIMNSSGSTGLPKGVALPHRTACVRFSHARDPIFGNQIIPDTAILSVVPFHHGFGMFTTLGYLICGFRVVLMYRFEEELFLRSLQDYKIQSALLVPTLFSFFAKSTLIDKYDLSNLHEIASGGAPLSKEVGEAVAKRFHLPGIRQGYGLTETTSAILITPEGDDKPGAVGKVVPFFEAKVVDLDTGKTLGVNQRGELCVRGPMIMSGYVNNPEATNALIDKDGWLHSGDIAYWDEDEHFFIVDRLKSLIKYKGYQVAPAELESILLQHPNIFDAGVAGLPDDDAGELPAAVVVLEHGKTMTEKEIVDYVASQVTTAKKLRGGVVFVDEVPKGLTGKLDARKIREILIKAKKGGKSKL
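Biochemical qHTS of compounds, final roughly 60 µM downward over six points, against 10 nM purified firefly luciferase using Km concentrations of substrates (10 uM D-luciferin, 10 uM ATP) in Tris acetate pH 7.5 buffer; luminescence output.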
ELG1 genotox: induces genotoxicity in HEK293T cells with luciferase-tagged ELG1; actives 1.3% (n = 330,000); Potency, µM (top dose mostly 46 µM), without a hit: at the highest dose activity change, positive = activation, actives largely listed as activators; HEK293T ELG1-luciferase reporter, luminescence, 16 h; also: % of control where 0% means no effect; nearly all actives have a fitted effect of over 60% in size
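Step 1: seed 2,000 HEK293T ELG1-luciferase cells per well. Step 2: add compound or DMSO, incubate 16 hr at 37 °C. Step 3: ONE-Glo, 30 min at room temperature, read luminescence.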
ELG1 DNA repair: ELG1-dependent DNA repair inhibition. HEK293T ELG1-luciferase reporter, luminescence, 16 h; DNA damage induced by 5-fluorouridine. Potency, µM (series often up to 46.1 µM), for the others: at the top dose activity change, negative = inhibition, most hits filed as inhibitors. actives 2.3% (n = 330,000). AID 504467; also: % is scaled to controls: 0 for no effect and ±100 for the full control effect; nearly all actives have a fitted effect of over 55% in size
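In this reporter screen, reduction of luminescence relative to DMSO vehicle indicated activity. Compounds and 5-fluorouridine were added together to 2,000 cells per well, incubated for 16 hr at 37 °C, then developed with ONE-Glo.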
Rab9 promoter act: activates the Rab9 promoter. Huh7 Rab9 promoter-luciferase reporter, luminescence, 24 h. Potency, µM (doses to about 9.22 µM), for the others: at the top dose activation, negative = inhibition, actives largely listed as activators. actives 2.8% (n = 320,000). AID 485297; also: % of control where 0% means no effect; nearly all actives have a fitted effect of over 60% in size
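Cells were plated at 1500 per well in reduced-serum medium with 10% FBS and left 2 h. Compound in DMSO was then added for 24 h at 37 °C. Reporter signal was read by luminescence after 10 min with luciferase detection reagent.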
An asterisk follows results filed as active; ? = inconclusive; / = no result shown; [ ] = another dose, or the depositor's remark. Compounds with a hit are over-represented: about 9.2% of the library has one in this group of screens. Calls follow the shape of the dose curve; as a rule, active = well fitted curve in the direction sought with a large enough effect; inconclusive = small, poorly fitted or top-dose-only effect, or another doubt; inactive = no such curve, though single readings can be large; an effect the other way counts as inactive or inconclusive. Potency is read from the fitted curve at half-maximal effect.

SMILES	SMN2 splice enh	NPC1 promoter act	FLuc modulator	ELG1 genotox	ELG1 DNA repair	Rab9 promoter act
N#Cc1c(N)nc2c(c1-c1ccncc1)CCCCC2	-15.6%	-0.3%	-0.3%	-6.4%	1.0%	-3.7%
Cc1ccc(S(=O)(=O)N2CCN(C(=O)CC(C)n3nc(C)c(Cl)c3C)CC2)cc1 (configuration not stated)	/	-1.4%	4.0%	-0.9%	-8.2%	0.3%
CCOc1nc(OCC)c2cnn(C)c2n1	/	3.7%	2.4%	-6.1%	?	-4.4%
COC(=O)C1=C(CS(=O)(=O)c2ccccc2)NC(=O)NC1c1ccc(OC)c(OC)c1 (configuration not stated)	/	0.6%	2.8%	4.1%	23.0%	-0.2%
Cn1c(N)c(C(=O)N/N=C/c2ccccc2)sc1=S	/	-0.5%	-0.3%	4.4%	6.7%	3.3%
NS(=O)(=O)c1ccc(NC(=O)COC(=O)COc2cccc(C(F)(F)F)c2)cc1	/	-6.9%	13.5µM*	0.2%	0.1%	-3.7%
COCCn1c(C)cc(/C=C2\NC(=S)N(C)C2=O)c1C	11.2µM*	13.6%	?	?	28.8%	0.2%
COc1ccc(NC(=O)c2c(Cl)nc3ccccn23)cc1	?	29.8%	?	?	?	3.16µM*
CCOC(=O)c1ccc(NC(=O)c2c(-c3c(F)cccc3Cl)noc2C)cc1	5.8%	/	3.8%	/	/	/
CCOc1ccc(-c2nnc(SCC(=O)N3CCCC3)o2)cc1	/	?	21.3µM*	?	?	?
O=C(CSc1c2c(nc3ccccc13)CCC2)Nc1ccc(F)cc1	-14.5%	/	-0.6%	/	/	/
Cc1ccnc(NC(=O)c2ccc(S(=O)(=O)N3CCCCCC3)cc2)c1	/	16.1%	8.49µM*	11.3%	?	26.7%
Cc1ccc(S(=O)(=O)N2CCN(C(=O)n3ccnc3)CC2)cc1	/	-5.3%	-0.5%	1.4%	?	11.9%
COC(=O)[C@H]1[C@H]2CC3c4[nH]c5ccccc5c4CCN3C[C@@H]2CC[C@@H]1O (some centres not stated)	-10.8%	/	/	/	/	/
CC(C)COc1ccc(C(=O)N(Cc2ccc(N(C)C)cc2)Cc2ccco2)cc1	-11.8%	/	-0.1%	/	/	/
COc1ccc(-n2nc3cc(C)c(NC(=O)C(C)C)cc3n2)cc1	2.82µM*	0.316µM*	0.213µM*	?	?	0.316µM*
COc1ccccc1C(=O)Nc1ccc(Br)c2cccnc12	/	13.9%	12µM*	-6.8%	6.8%	9.5%
CCOc1cc(/C=N/Nc2cccc(C(=O)O)c2)ccc1OCC(=O)N1CCCCC1	11.2µM*	3.98µM*	21.3µM*	?	?	4.47µM*
O=S1OCCN1c1ccccc1 (configuration not stated)	/	0.6%	-0.5%	-1.5%	-5.3%	-4.3%
O=C(Nc1ccc(N2CCOCC2)cc1)c1ccc2ncsc2c1	/	/	/	19.0%	?	/
CCOC(=O)Cc1nc2ccccc2[nH]1	-2.4%	-2.3%	-0.4%	-3.4%	-10.0%	0.7%
O=C(Nc1ccc(NC(=O)c2ccco2)nc1)c1cccc(F)c1	/	0.891µM*	5.36µM*	?	?	3.16µM*
COc1ccc(-c2nn(-c3ccccc3)cc2/C=N/NC(=O)c2ccc(Br)o2)cc1	-21.8%	-4.3%	?	-16.6%	?	1.2%
Cc1nnc(SCC(C)C)[nH]c1=O	5.8%	7.0%	4.8%	4.2%	0.1%	-14.7%
O=C(O)c1cccc(-c2ccc(/C=c3/sc4nc5ccccc5n4c3=O)o2)c1	/	25.4%	9.53µM*	6.0%	?	28.5%
SMILES	SMN2 splice enh	NPC1 promoter act	FLuc modulator	ELG1 genotox	ELG1 DNA repair	Rab9 promoter act
CCc1nn(CC(=O)NCc2cccc(OC)c2)c(=O)c2cc3cc(F)ccc3n12	-5.7%	/	0.4%	/	/	/
CCOc1ccc2nc(N3CCCC(C(=O)Nc4cccc(Cl)c4C)C3)sc2c1 (configuration not stated)	7.94µM*	/	3.38µM*	/	/	/
CCOC(=O)Nc1nnc(/C=C/c2ccc(OC)cc2)s1	7.2%	8.4%	13.5µM*	15.5%	?	-0.3%
O=C(Nc1ccccc1Cl)N1CCCN(c2nc(-c3ccccc3)ns2)CC1	/	-4.7%	2.3%	-5.8%	?	-15.2%
COc1cc(/C=C/c2noc(-c3ccccc3O)n2)cc(OC)c1OC	12.7%	21.8%	0.5%	10.1%	?	26.5%
COc1cccc(NC(=O)c2oc3ccc(S(=O)(=O)N4CCOCC4)cc3c2C)c1	/	-3.5%	-1.5%	-14.3%	20.6µM*	-1.6%
CCc1nc2oc3ccccc3c(=O)c2cc1C(=O)OC	/	3.16µM*	13.5µM*	?	?	3.55µM*
COC(=O)c1cc(S(=O)(=O)NCCCN2CCCC2=O)cn1C	/	-4.4%	3.4%	1.2%	9.3%	0.6%
COc1ccc(Nc2nc(NCC3CCCO3)c3ccccc3n2)c(OC)c1 (configuration not stated)	-43.8%	-3.5%	23.9µM*	-21.1%	13µM*	-6.4%
COc1ccc(C(=O)NN/C(=N/S(=O)(=O)c2ccc(C)cc2)c2ccccc2)cc1	/	2.82µM*	5.36µM*	?	?	2.51µM*
COc1ccc2nc(NC(C)=O)sc2c1	14.1µM*	2.24µM*	12µM*	?	?	2.51µM*
Cc1ccc(-c2noc(CN(C(=O)CCN3C(=O)c4ccccc4C3=O)C(C)C)n2)cc1	-8.4%	-5.6%	8.1%	0.0%	-15.3%	3.0%
Cc1ccc2nc(-c3ccc(NC(=O)c4ccc(S(C)(=O)=O)cc4)cc3)sc2c1	/	/	1.8%	/	/	/
CC(=O)C1=C(C)NC(=O)NC1c1ccc(Cl)cc1 (configuration not stated)	2.9%	-3.2%	-1.0%	-1.1%	-8.1%	-1.1%
COc1ccc(CC(=O)Nc2ccccc2-c2ccccc2)cc1OC	/	-0.1%	2.5%	-26.9%	-27.3%	-10.3%
COc1ccc(Br)cc1CNC(=O)CCSCc1ccc(C)cc1	/	/	-16.6%	/	/	/
Cc1ccc(CN2CCCn3nc(C(=O)NCCc4cccc(C)c4)cc3C2=O)cc1	/	/	-5.8%	/	/	/
O=C(N/N=C/c1c(Cl)cccc1Cl)c1ccc(F)cc1	-4.2%	11.8%	?	9.8%	26.1%	19.8%
Cc1sc(NC(=O)C2CSC3(C)CCC(=O)N23)nc1-c1ccc(F)cc1 (configuration not stated)	/	-2.2%	-3.5%	-13.3%	18.3µM*	-2.7%
CCOc1ccc(NC2=C(OC)C(=O)c3ccccc3C2=O)cc1	-25.7%	15.1%	16.9µM*	0.2%	24.1%	3.1%
